# M18AAP inhibitor = PfM18AAP enzyme inhibition | AID 1822 | inhibition, % at 7.35 µM | recombinant PfM18AAP, H-Glu-NHMec fluorogenic cleavage | actives 1.2% (n = 290,000);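 active means inhibition above the campaign mean inhibition over all tested compounds plus 3 SD, cut at about 28% in these data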;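 further: 0% = plate median of test compound wells and 100% = 2 mM ZnCl2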
# GASC-1 inh = human JMJD2C demethylase inhibition. Q9H3R0. GST-JMJD2C(1-420) H3K9me3 demethylation, DELFIA europium. inhibition, % at 2.35 µM. actives 0.069% (n = 330,000);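 active means more than half of a compound's replicate wells show inhibition beyond 50%, single wells judged on their own value; inconclusive means some, but no more than half, of replicates pass 50% inhibition; inactive means no replicate passes 50% inhibition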;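 further: signal counts dimethyl H3K9 product captured on neutravidin plate; 0% = median of DMSO wells and 100% = 0.3 times that DMSO median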
# Target sequence (Q9H3R0 1-420 limits assumed): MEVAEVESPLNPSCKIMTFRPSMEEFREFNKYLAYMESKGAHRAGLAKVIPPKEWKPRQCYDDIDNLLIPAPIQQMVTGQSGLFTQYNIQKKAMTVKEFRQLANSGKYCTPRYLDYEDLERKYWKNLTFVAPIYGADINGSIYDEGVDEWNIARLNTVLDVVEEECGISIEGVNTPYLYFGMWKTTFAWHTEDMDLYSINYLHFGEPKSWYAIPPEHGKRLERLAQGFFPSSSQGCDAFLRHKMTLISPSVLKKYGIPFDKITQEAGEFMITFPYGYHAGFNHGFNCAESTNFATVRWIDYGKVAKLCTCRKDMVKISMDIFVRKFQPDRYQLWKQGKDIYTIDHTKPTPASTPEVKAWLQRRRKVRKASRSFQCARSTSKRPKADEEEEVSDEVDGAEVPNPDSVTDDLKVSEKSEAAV
# beta cell repl = induces beta-cell replication in MIN6 cells | MIN6 cells proliferation, ATPlite luminescence, 48 h; cells starved in 0.2% serum; 100% = growth in 10% serum | proliferation, % at 10 µM | actives 0.29% (n = 330,000) | AID 2380;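 active means compounds whose signal lies at least 3.5 SD above the mean of all wells on their plate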;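 further: 0% = DMSO-treated cells in low-serum medium and 100% = 10% serum control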
# Granule exo inh = blocks lytic granule exocytosis; TALL-104 LAMP-1 surface exposure, flow cytometry; cells stimulated with thapsigargin and PMA; inhibition, % at 10 µM; actives 0.66% (n = 360,000); AID 651702;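 active means inhibition above about 55%, limit read from the data; inconclusive means no clear call, values can overlap the other calls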
# ALR H2O2 inh = human ALR oxidase inhibition via reduced H2O2; inhibition, % (no concentration beside the values); P55789; AID 485317; actives 3.8% (n = 290,000); purified ALR, DTT oxidation, H2O2 HRP-luminol luminescence;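 active means mean replicate inhibition above about 79%, with every replicate also reaching it, limit read from the data; inconclusive means only one of the two criteria met; inactive means mean below limit and not every replicate reaching it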
# Target sequence (P55789 whole entry, looked up): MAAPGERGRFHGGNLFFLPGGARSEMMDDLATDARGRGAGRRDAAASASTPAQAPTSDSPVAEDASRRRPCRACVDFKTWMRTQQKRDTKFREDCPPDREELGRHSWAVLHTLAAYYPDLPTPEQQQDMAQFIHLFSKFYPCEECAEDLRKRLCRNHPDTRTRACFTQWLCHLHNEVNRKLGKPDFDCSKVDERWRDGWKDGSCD
# SMARCA2 activ = increases SMARCA2 function in MMTV reporter cells; MG213 cells, MMTV-luciferase reporter, dexamethasone, overnight; activation, % at 9.1 µM; actives 1% (n = 370,000); AID 652017; in the data active means activation above about 7.8%;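 further: 0% = vehicle wells and 100% = reference activator wells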
# * marks the source's active call; other numbers are inactive results; ? = inconclusive; / = no result shown. In the library only some 5.4% were active in any assay of this set; here they are far more common.
SMILES,M18AAP inhibitor,GASC-1 inh,beta cell repl,Granule exo inh,ALR H2O2 inh,SMARCA2 activ
CN1C(=O)C(O)(CC(=O)/C=C/c2ccco2)c2ccccc21 (configuration not stated),4.1,-3.2,-3.5,0.7,3.1,4.7
COc1cccc(C(=O)N[C@@H](Cc2cccnc2)C(=O)N2CCC[C@H]2C(=O)NC2CCCC2)c1,/,/,/,/,/,-1.2
C[C@@H]1[C@@H](c2ccccc2)c2cc3ccccc3nc2C(=O)C[C@@H]1C(=O)N1CCCC1,/,/,/,/,/,-0.9
COc1ccc(Cl)cc1C(=O)NCCN(C)C,-1.5,-1.2,0.0,1.8,-3.9,-3.0
Cc1nn(C)cc1C(=O)NNC(=S)Nc1ccccc1,13.8,5.9,-0.7,0.2,88.1*,0.6
COC(=O)[C@]12C[C@H](CC(=O)NCc3ccc(OC)c(OC)c3)C(=O)N(CCc3ccc(OC)c(OC)c3)C1=C[C@H](C(C)(C)C)O[C@@H]2C,/,/,/,/,/,-6.1
O=C(CN(CCc1ccccc1)S(=O)(=O)c1cccs1)N1CCOCC1,/,/,/,/,/,-1.6
COC(=O)C1=C(C)N(Cc2ccccc2C(F)(F)F)C(=NCc2cc(OC)c(OC)c(OC)c2)NC1c1ccc(Cl)cc1 (configuration not stated),/,/,/,/,/,-3.2
C=CCOc1cccc(CNc2ccc3[nH]c(=O)[nH]c3c2)c1,-50.5,-2.0,-2.5,-14.5,99.1*,-0.7
CCCc1cc(=O)[nH]c(Nc2ccc(O)cc2)n1,-2.9,12.1,-2.7,-4.5,99.0*,-3.1
CC(C)c1ccc(NC2CCCN(C(=O)c3ccc(N4CCOCC4)cc3)C2)cc1 (configuration not stated),-3.0,2.0,-1.8,-4.9,97.9*,-0.7
COc1ccc(C(=O)Nc2ccc(-c3ccc(C)o3)cc2)cc1S(=O)(=O)N1CCOCC1,-8.8,-0.1,-4.9,72.4*,/,-3.9
O=C(CSCc1ccccc1)N1CCN(c2ccc(F)cc2)CC1,-4.3,4.6,-1.4,-1.6,88.5*,2.8
CC(C)(C)c1ccc(C#C[C@@H]2C=C[C@@H](O)[C@@H](COC(=O)NCc3ccccc3)O2)cc1,/,/,/,/,/,-0.1
Cc1ccc(CSCc2nnc(SCC(=O)N3CCN(c4ccccc4)CC3)n2C)cc1,-2.3,14.6,-2.1,3.6,52.2,-0.8
CCOC(=O)N(C)C[C@H]1OCc2cn(nn2)CCCC(=O)N([C@@H](C)CO)C[C@@H]1C,/,/,/,/,/,-2.4
O=S(=O)(c1ccc(OCC(O)CNC23CC4CC(CC(C4)C2)C3)c(Cl)c1)N1CCOCC1 (configuration not stated),2.6,-13.9,-6.7,2.0,/,7.8*
Cc1ccc2nc(N3C(=O)C(O)=C(C(=O)c4ccco4)C3c3ccc(C)o3)sc2c1 (configuration not stated),27.5,-4.4,-2.4,-4.4,88.5*,-0.7
COc1cc(/C=C2\SC(=S)N(NC(=O)c3ccccc3O)C2=O)ccc1O,14.8,6.4,-5.8,32.0,99.0*,-0.6
CCNC(=S)NNC(=O)CSc1nc2ccccc2[nH]1,18.4,18.2,-1.6,0.5,/,0.0
CCN1CCCc2cc(CN(CCN3CCOCC3)C(=S)Nc3cc(F)cc(F)c3)ccc21,7.4,-10.1,-2.0,2.7,93.7*,-0.6
Oc1ccc(C(=S)N2CCCCCC2)cc1,-5.1,1.2,-3.1,3.5,7.6,-2.7
COc1ccc(/C=C2\S/C(=N/S(=O)(=O)c3cccs3)NC2=O)cc1,-6.3,5.6,-2.2,-2.2,96.7*,-1.3
Cc1ccc(NC(=O)COC(=O)c2ccc(NC(=O)CC#N)cc2)cc1S(=O)(=O)N1CCOCC1,/,24.5,-4.1,0.4,98.8*,-2.3
COc1cc(C2N(c3ccccc3)CCN2c2ccccc2)ccc1OC(C)=O,7.6,-14.3,-1.8,-5.8,94.2*,3.5
SMILES,M18AAP inhibitor,GASC-1 inh,beta cell repl,Granule exo inh,ALR H2O2 inh,SMARCA2 activ
C=CCCC(=O)N(Cc1ccccc1)c1ccccc1C(=O)Nc1cc(OC)ccc1OC,/,/,/,/,/,-5.0
CC(=O)Nc1cc(-c2ccc(S(C)(=O)=O)cc2)cn2c(-c3ccc(F)c(Cl)c3)cnc12,/,/,/,-5.3,/,0.1
Cn1c(=O)c2c(ncn2Cc2ccc(O)c([N+](=O)[O-])c2)n(C)c1=O,/,/,/,/,/,-1.5
C/C(=N\NC(=O)c1cccs1)c1c(O)cc(C)oc1=O,-4.8,2.5,1.7,-3.7,12.3,3.8
CCNC(=S)NNC(=O)CSc1nnc(SCc2cccc3ccccc23)s1,/,/,/,/,/,-2.7
Oc1ccc(N=Cc2ccc(O)c(O)c2)cc1,45.6*,6.3,-5.5,12.7,99.0*,/
CCC(=O)N1CCN(c2ccc(NC(=O)c3ccc4c(c3)OCCO4)cc2)CC1,0.7,-10.1,-0.6,-1.0,-2.4,0.7
CCN1CCSc2ccc(C(=O)NCc3ccccc3C)cc21,-5.0,4.2,5.3,12.7,89.8*,-1.0
C/C(=N\NC(=O)CSCc1ccccc1Cl)c1cc(O)ccc1O,16.1,/,-6.1,-1.5,98.3*,-4.4
CC(=O)c1cccc(-c2ccnc3c2CC(C(=O)Nc2ccc(F)c(Cl)c2)O3)c1 (configuration not stated),/,/,/,12.6,/,-3.3
CCN1CCN(CCCNC(=O)c2ccc(/C=C3/Sc4ccccc4N(Cc4ccccc4F)C3=O)cc2)CC1,2.5,-6.3,-5.9,69.8*,-10.8,6.2
NC(=O)c1ccsc1NC(=O)COC(=O)c1cccnc1Cl,/,-4.4,1.0,-3.0,94.1*,-1.4
COc1cccc(-c2nc(CS(=O)(=O)CC(=O)NCCCN3CC(C)CC(C)C3)c(C)o2)c1 (configuration not stated),4.8,-23.0,2.6,0.7,89.7*,-1.6
O=C(CCCC(=O)c1ccccc1)Nc1ccc(O)cc1,3.9,1.0,-1.8,-8.0,88.4*,-0.5
CCCN1CCCCC(NC(=O)OC(C)(C)C)C1=O (configuration not stated),/,/,/,/,/,-2.5
CCCCc1nnn2c1C1c3cc(-c4cccnc4)ccc3CCN1C(=O)C2 (configuration not stated),/,/,/,/,/,-4.3
Cc1ccc(CN2CCCCC(NC(=O)c3ccc(C)cc3)C2=O)cc1 (configuration not stated),/,/,/,/,/,0.0
CC(=O)NCCC(=O)Nc1sc2c(c1-c1nc3ccccc3[nH]1)CCCC2,7.9,-1.7,-0.2,-0.6,98.2*,1.5
Cc1ccc(C(=O)Nc2nnc(C3CCCCC3)s2)o1,4.0,-5.6,-1.2,-3.2,48.9,5.0
CCOc1ccc(CNc2ccc3c(c2)nc(C)n3C)cc1,-4.4,/,1.5,2.1,95.9*,3.5
COC(=O)[C@H](C(C)C)N1CCc2nnn(CC3CCCCC3)c2-c2cc(F)ccc2S1(=O)=O,/,/,/,/,/,1.8
Nc1ccc2nc(-c3ccccc3)[nH]c2c1,18.3,-38.1,-5.3,0.8,99.2*,0.1
Oc1c(C=NCc2ccncc2)sc2ccccc12,13.1,-0.6,-0.8,/,83.4*,6.2
CN(C)C(=O)CCC(=O)N(C)CC1CCCN(CCc2ccc(F)cc2)C1 (configuration not stated),0.1,38.3,-1.6,2.7,/,7.5
Oc1ccc(-c2n[nH]c(C(F)(F)F)c2-c2ccccc2)c(O)c1,5.7,9.1,-5.4,3.1,97.3*,-5.8
Fc1ccc2[nH]c3c(Cl)ncnc3c2c1,1.9,94.2,-0.9,-0.1,95.4*,0.4
COCC(=O)NCC1CCN(C(=O)C(=O)c2cccs2)CC1,/,/,/,/,/,1.0
Cc1cc(N/N=C/c2ccco2)c2ccccc2n1,-0.8,-9.9,0.5,-0.8,77.1*,0.3

# From PubChem BioAssay
